Screens as filed in PubChem BioAssay.
This excerpt belongs to a sample that is enriched for hits.
KDM5B inhibitor – KDM5B demethylase inhibition | KDM5B demethylase, FDH-coupled NADH fluorescence (FDH is formaldehyde dehydrogenase) | hit rate 2.6% among 220,000 | AID 1347165 | Potency, µM (highest dose often 57.7 µM), hits mostly inhibitors | Q9UGL1; active = well fitted inhibition curve with a large enough effect; also: nearly all actives have a fitted effect of over 70% in size
Target sequence (Q9UGL1 whole entry, looked up): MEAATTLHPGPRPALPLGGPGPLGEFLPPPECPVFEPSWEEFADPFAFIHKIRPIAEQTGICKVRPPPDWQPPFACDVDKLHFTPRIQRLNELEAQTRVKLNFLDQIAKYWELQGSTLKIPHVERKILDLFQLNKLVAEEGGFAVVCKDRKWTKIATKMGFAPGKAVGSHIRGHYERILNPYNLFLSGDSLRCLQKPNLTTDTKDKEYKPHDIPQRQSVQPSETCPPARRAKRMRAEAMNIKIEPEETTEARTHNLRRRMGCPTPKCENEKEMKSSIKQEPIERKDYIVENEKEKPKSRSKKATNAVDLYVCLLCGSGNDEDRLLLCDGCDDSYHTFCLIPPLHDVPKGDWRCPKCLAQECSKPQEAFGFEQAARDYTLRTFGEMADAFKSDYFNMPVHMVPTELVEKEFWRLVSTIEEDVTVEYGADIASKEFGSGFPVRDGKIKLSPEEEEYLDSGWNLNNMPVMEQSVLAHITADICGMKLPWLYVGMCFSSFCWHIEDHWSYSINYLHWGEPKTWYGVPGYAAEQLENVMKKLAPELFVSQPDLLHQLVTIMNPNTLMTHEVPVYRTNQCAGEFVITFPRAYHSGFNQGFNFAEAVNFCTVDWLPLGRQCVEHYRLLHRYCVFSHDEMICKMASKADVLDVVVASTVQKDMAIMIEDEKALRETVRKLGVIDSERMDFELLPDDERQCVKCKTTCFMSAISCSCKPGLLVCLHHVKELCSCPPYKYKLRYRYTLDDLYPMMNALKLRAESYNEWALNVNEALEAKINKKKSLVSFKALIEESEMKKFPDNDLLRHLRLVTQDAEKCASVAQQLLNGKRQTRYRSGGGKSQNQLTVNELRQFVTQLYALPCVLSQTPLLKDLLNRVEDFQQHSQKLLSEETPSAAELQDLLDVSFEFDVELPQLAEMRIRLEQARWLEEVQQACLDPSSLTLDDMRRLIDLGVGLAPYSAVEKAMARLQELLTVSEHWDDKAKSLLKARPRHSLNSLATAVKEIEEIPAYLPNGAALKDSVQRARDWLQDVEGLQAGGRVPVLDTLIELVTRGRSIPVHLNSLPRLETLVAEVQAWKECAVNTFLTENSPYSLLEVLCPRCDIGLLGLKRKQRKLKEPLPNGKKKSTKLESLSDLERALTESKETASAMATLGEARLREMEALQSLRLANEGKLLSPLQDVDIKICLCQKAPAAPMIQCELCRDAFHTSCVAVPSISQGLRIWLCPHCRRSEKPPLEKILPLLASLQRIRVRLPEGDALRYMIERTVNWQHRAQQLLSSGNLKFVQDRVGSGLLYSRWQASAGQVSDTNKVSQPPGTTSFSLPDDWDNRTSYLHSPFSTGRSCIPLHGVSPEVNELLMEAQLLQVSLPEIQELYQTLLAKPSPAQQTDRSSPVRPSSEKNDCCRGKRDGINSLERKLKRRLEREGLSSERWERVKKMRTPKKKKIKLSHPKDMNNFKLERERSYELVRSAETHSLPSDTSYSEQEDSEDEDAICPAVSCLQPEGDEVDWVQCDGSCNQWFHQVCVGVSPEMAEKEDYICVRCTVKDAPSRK
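Inhibition is measured as reduced NADH fluorescence generation from FDH coupling to formaldehyde release. Truncated KDM5BΔAP at 200 nM final acts on H3K4me3 peptide (12.5 µM in substrate mix) in pH 7.5 HEPES buffer with Tween-20, 30 min, room temperature.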
Hits are given with their value; i = inactive.

SMILES	KDM5B inhibitor
Cc1ccccc1C(=O)N1CCC2(CC1)CN(c1ncccn1)CC2CO (centres undefined)	32µM
Cc1oc(-c2ccc3ccccc3c2)nc1CN1CCNC(=O)C1	28µM
CCN1CC(c2nc(-c3ccc(-n4nc(C)cc4N)cc3)no2)CCC1=O (centres undefined)	i
CCCOc1ccc(C2CC(=O)Nc3c2c(C)nn3-c2ccc3nncn3n2)cc1OCC (centres undefined)	i
COc1ccc(C(=O)CSc2nnc3c(=O)n(-c4cc(C)cc(C)c4)ccn23)cc1OC	i
Cc1oc(-c2ccccc2)nc1CC(=O)NCC1(N2CCOCC2)CCCCC1	i
O=[S+]1([O-])NC2(CCN(CC3CCCC3)CC2)COc2ccccc21	79.4µM
O=C(Nc1cc(Cl)cc(Cl)c1)C1CC(=O)N(C2CCCCC2)C1 (centres undefined)	i
COC(=O)C1=C(C)NC(=O)CC1C(=O)Nc1ccc(Cl)cc1 (centres undefined)	i
O=C(N[C@H]1CCN2C(=O)c3cc(-c4cccs4)ccc3NC(=O)[C@H]12)c1cccc(F)c1	28µM
Cc1cnc(CCNC(=O)Cc2cccc(F)c2)n1Cc1ccc(F)cc1	i
COc1ccc(-c2noc(-c3cccn3CC(=O)Nc3cc(C)ccc3OC)n2)cc1F	i
Cc1cccc(OCc2nc(C#N)c(NCc3cccnc3)o2)c1	i
COc1ccccc1Nc1nc2nccc(-c3cccnc3)c2c(=O)[nH]1	i
O=C(O)CC(CC(=O)O)c1ccccn1	i
CC(C)(C)n1ccc(C(=O)NC2CC(c3nnc(CO)n3C3CC3)C2)c1 (centres undefined)	i
CC(C)c1noc(-c2cccn3c(CNC(=O)c4c(F)cccc4F)nnc23)n1	28µM
Cn1c(SCc2nc(-c3ccc(C(F)(F)F)cc3)no2)nc2ccsc2c1=O	i
CC(C)CC(=O)NCCCN1CCCC1	i
Cc1cnc2c(S(=O)(=O)NC3CCN(S(C)(=O)=O)CC3)cccc2c1	i
CC(C)(Oc1nn(Cc2cccc(Cl)c2)c2ccccc12)C(=O)NCCN1CCOCC1	i
CS(=O)(=O)N1CCCCC1CCNc1nccc(-c2cccnc2)n1 (centres undefined)	31.6µM
COCC1CN(C(C)=O)CC12CCN(C(=O)COc1ccccc1)CC2 (centres undefined)	i
COc1ccc(-c2ccc3nnc(CNC(=O)c4cc(Cl)ccc4F)n3n2)cc1	28µM
Cc1noc(C)c1-c1cc2c(cc(C)n2C)c(-c2ccccc2)n1	i
SMILES	KDM5B inhibitor
Cc1cc(CNC(=O)CC2C=CS(=O)(=O)C2)c2[nH]c(-c3ccccc3)c(C)c2c1 (centres undefined)	28.2µM
COCCN1C(=O)C(=O)/C(=C(/O)c2ccc(OC(C)C)c(C)c2)C1c1ccc(Br)cc1 (centres undefined)	i
O=C(CSc1nnc(-c2ccccc2)c(-c2ccccc2)n1)NC(=O)NCc1ccccc1	i
O=C(Cc1cccc(Cl)c1)N1CCc2nc(C3CC3)nc(-c3ccc(Cl)cc3)c2C1	i
CCc1nc2nccc(-c3ccc(OC)cc3)n2n1	22µM
O=C(O)CN1CCC(CO)CC1	i
Cc1cc(Br)c(NC(=O)C(C)C)cc1C	i
Cc1nc(CCC(=O)NCc2cc(Cl)cc3c(C)c(-c4ccccc4)[nH]c23)n[nH]1	25.1µM
CN(C)C(=O)c1cc(-c2ccccc2F)cc2c1OCCN2Cc1cccnc1	i
COc1ccc(OC)c(-c2nc3c(C)cccc3cc2CN2CCCC(O)C2)c1 (centres undefined)	i
COc1cc(F)cc(-c2ncc3c(n2)OCCN(c2cccc(C(F)(F)F)c2)C3=O)c1	i
CN(Cc1ccc(CN(C)Cc2ccc3c(c2)OCO3)cc1)Cc1ccc2c(c1)OCO2	i
COc1ccc(Nc2ccc3c(n2)CN(Cc2ccccc2C)C(=O)CO3)cc1	35µM
COc1ccc(-c2csc(NC(=O)c3ccccc3OCc3noc(C)n3)n2)cc1	i
Cc1nn2c(c1-c1ccnn1C(C)C)N(Cc1ccc3c(c1)CCO3)CCC2	i
CC(=O)N1CCCN(C(=O)c2ccc3c(c2)NC(C)(CCCCc2ccccc2)CO3)CC1 (centres undefined)	i
O=C(CCc1nc(CSc2n[nH]c(-c3ccccc3Cl)n2)no1)Nc1ccc2ccccc2c1	i
COc1ccc(-c2nc(N3CCOCC3)cc3c2CN(Cc2cnn(C)c2)C3=O)cn1	40µM
CC(C)(C)c1ccnc(N[C@H]2CO[C@H]3[C@@H]2OC[C@@H]3NS(=O)(=O)c2cccs2)n1	i
Cc1c(Cl)cccc1NC(=O)c1nc2ccccc2nc1N1CCCC1	i
O=C(c1ccccc1F)N1CCCN(c2cc(-c3ccc(Cl)cc3)[nH]n2)CC1	i
Cc1nc(Nc2nc3ccccc3o2)ncc1C(=O)Nc1cccc(C(F)(F)F)c1	i
O=C(CSc1nccc(-c2cccs2)n1)Nc1ccccc1	i
COC(=O)[C@@H]1Cc2ncn(Cc3ccc(Cl)cc3)c2CN1S(=O)(=O)c1cccc(C(F)(F)F)c1	i
C[S+](=O)([O-])N1CC2(Cc3ccccc31)CN(C(=O)c1ccccc1F)C2	i
SMILES	KDM5B inhibitor
COCC(=O)N[C@H]1CCN2C(=O)c3cc(-c4cc(Cl)ccc4OC)ccc3NC(=O)[C@@H]2C1	i
Cc1cc(C(=O)NC2CCCC2)c2c(C3CCCNC3)noc2n1 (centres undefined)	i
Cc1nc(-c2ccccc2)sc1C(=O)Nc1ccncc1	i
O=C(OCc1nc2ccccc2o1)c1ccc(CO)cc1	i
COc1ccc(/C=C2\Oc3cc(OC(=O)C(C)(C)C)ccc3C2=O)c(OC)c1	i
O=C(NC1CCN(c2cc(-c3cccs3)[nH]n2)C1)c1cccc(Br)c1 (centres undefined)	7.9µM
Cc1ccc2nc(C(=O)NCCc3nc(C)cc(C(F)(F)F)n3)cn2c1	i
CNC(=O)[C@@H]1CN(Cc2ccccc2)C[C@H]1c1n[nH]c(C)n1	i
CCOC(=O)C1=C(C)N(c2ccc3c(c2)OCO3)C(=O)NC1c1ccc(F)cc1F (centres undefined)	i
COc1ccc(C(=O)N2CCCC3(COc4ccccc4C(=O)N3)C2)cc1 (centres undefined)	i
Cc1ccc(-c2cc(C(F)(F)C(F)F)[nH]n2)cc1	i
O=C1NC2(CCCC2)C(=O)N1Cc1ncc(-c2cccc(Cl)c2)o1	i
COCC(=O)Nc1ccc2ncnc(N3CCCCC3)c2c1	i
O=C(NCCN1CCOCC1)c1ccc(-c2ccc(N3CCCCC3)nc2)cc1	28µM
COCCN1CCOc2nc(-c3cc(F)ccc3OC)ncc2C1=O	32µM
Cc1ccc(-c2ccc3nnc(SCC(=O)NCC4CCCO4)n3n2)cc1 (centres undefined)	i
Cc1ccc(C(=O)N2CCC[C@H]2c2nc(-c3ccccc3)no2)cc1	i
Cc1ccc2c(C(=O)N3CCN(C(C)C)CC3)cc(NC(=O)C(C)C)cc2n1	25µM
O=C(NCCCN1CCOCC1)c1ccc(N2CCOCC2)c([N+](=O)[O-])c1	i
O=C(Cn1cccc1-c1nc(-c2ccccc2)no1)Nc1ccc(F)cc1	i
